{"source": "the supplement of paper PMC11732987", "about": "“Enantioselective OTUD7B fragment discovery through chemoproteomics screening and high-throughput optimisation” (Communications Chemistry, 2025)", "test_in_all_cases": "log2 ratio of Biotin-Ahx-Ub-VS probe labelling (fragment/DMSO); higher = less target engagement (more negative = stronger competition), active = hit call of the paper (q ≤ 0.05, log2 ratio ≤ -1)", "conditions_in_all_cases": "compound concentration: 200 uM; treatment time: 3 h", "key": {"[1]": {"target": "T1, ALG13 (UniProt Q9NP73)", "T1 sequence (whole entry)": "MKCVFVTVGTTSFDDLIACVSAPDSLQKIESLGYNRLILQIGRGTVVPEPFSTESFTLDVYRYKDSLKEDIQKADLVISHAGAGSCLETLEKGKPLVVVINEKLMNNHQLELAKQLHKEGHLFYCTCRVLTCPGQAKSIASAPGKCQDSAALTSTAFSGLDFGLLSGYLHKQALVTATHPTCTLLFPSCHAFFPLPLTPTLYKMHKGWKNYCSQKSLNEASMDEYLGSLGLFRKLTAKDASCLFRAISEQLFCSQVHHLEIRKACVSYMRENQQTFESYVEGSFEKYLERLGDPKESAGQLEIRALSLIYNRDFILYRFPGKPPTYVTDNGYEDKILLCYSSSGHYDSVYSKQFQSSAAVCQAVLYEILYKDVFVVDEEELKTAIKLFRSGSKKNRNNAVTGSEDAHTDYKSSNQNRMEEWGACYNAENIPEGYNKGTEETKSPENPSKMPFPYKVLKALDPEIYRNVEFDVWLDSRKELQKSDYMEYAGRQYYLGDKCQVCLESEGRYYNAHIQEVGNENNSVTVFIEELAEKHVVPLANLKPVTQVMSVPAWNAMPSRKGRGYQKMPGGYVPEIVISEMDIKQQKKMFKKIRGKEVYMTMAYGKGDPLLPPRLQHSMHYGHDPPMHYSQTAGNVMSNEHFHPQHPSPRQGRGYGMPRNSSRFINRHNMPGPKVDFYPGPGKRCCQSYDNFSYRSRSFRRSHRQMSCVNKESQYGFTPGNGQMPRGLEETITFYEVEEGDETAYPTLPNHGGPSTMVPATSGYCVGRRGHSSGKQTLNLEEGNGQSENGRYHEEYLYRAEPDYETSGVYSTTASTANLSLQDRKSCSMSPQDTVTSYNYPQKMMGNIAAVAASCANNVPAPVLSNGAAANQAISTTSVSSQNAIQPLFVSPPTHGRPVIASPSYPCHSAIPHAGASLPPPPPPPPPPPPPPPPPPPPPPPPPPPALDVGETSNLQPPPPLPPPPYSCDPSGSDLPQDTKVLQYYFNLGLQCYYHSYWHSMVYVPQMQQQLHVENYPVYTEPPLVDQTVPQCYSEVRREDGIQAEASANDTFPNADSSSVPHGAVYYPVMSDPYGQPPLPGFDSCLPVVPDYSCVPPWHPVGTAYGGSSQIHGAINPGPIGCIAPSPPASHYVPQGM", "outline": "(§1)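 Fragment (200 µM) or vehicle was incubated for 3 h with triplicate HEK293T lysate samples of 495 µg, which were then treated with Biotin-Ahx-Ub-VS at 0.5 µM final for 1 h. Labelled DUBs were enriched on NeutrAvidin, digested with LysC and trypsin, and analysed by diaPASEF LC-MS/MS. Values are average log2 fragment/vehicle ratios from an unpaired t-test on global-median-normalised Spectronaut label-free quantities, using proteins with ≥2 unique peptides.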"}, "[2]": {"target": "ATXN3 (UniProt P54252)", "sequence (P54252 whole entry)": "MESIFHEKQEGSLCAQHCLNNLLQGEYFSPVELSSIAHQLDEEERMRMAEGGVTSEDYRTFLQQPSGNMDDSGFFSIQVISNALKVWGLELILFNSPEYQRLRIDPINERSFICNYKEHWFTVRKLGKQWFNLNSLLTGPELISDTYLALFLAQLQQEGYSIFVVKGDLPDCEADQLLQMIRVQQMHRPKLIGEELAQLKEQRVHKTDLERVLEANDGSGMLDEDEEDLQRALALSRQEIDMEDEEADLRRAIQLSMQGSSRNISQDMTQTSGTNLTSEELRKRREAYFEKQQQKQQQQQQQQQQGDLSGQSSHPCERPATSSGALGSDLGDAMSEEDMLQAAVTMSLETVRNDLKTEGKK", "outline": "as §1"}, "[3]": {"target": "T2, BAP1 (UniProt Q92560)", "T2 sequence (whole entry)": "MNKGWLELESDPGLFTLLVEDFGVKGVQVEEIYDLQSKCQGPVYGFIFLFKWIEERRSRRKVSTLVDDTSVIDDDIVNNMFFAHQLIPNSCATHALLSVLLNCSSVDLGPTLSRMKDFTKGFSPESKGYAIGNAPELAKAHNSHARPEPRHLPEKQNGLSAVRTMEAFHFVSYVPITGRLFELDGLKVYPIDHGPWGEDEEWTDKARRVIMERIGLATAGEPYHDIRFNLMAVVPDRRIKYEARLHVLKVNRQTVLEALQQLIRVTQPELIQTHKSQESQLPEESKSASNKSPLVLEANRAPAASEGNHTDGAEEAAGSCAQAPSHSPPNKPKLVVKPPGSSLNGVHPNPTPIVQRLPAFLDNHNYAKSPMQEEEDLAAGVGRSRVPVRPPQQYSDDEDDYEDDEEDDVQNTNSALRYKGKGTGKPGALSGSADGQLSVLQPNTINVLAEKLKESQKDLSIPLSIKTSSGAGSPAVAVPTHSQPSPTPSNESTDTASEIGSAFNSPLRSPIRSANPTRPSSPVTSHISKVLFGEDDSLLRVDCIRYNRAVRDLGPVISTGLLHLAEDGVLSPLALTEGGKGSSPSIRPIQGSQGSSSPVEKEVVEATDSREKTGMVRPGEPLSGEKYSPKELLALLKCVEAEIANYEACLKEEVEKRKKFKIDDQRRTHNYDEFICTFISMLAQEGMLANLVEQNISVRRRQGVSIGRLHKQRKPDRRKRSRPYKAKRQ", "outline": "as §1"}, "[4]": {"target": "EIF3F (UniProt O00303)", "sequence (O00303 whole entry)": "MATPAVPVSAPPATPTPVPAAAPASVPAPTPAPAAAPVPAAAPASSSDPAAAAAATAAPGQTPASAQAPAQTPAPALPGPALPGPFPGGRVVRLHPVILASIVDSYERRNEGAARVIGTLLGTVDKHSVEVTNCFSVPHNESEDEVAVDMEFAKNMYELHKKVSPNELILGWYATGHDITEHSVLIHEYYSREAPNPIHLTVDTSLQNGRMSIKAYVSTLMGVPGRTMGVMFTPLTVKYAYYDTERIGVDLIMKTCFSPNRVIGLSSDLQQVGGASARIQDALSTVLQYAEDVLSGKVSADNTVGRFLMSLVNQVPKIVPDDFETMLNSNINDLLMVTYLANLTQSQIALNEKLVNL", "outline": "as §1"}, "[5]": {"target": "EIF3H (UniProt O15372)", "sequence (O15372 whole entry)": "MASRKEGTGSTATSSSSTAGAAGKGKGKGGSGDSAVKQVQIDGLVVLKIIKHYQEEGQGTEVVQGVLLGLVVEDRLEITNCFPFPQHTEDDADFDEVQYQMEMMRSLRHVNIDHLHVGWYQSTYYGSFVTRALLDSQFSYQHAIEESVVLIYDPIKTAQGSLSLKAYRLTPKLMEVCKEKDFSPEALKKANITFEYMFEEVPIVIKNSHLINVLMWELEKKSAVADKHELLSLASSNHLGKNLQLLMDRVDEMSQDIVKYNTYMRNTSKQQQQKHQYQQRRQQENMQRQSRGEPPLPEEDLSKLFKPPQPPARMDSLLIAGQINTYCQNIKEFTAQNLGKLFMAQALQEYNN", "outline": "as §1"}, "[6]": {"target": "T3, FAM105A (UniProt Q9NUU6)", "T3 sequence (whole entry)": "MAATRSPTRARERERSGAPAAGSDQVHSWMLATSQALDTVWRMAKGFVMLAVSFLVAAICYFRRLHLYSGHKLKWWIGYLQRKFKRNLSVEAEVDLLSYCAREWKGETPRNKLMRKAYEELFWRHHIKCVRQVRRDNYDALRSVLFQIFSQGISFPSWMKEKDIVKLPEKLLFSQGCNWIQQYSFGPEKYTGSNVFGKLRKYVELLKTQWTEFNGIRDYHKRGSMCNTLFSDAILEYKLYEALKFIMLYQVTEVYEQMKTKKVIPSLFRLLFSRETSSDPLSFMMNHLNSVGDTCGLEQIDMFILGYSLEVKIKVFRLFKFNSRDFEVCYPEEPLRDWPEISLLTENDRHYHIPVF", "outline": "as §1"}, "[7]": {"target": "OTUB1 (UniProt Q96FW1)", "sequence (Q96FW1 whole entry)": "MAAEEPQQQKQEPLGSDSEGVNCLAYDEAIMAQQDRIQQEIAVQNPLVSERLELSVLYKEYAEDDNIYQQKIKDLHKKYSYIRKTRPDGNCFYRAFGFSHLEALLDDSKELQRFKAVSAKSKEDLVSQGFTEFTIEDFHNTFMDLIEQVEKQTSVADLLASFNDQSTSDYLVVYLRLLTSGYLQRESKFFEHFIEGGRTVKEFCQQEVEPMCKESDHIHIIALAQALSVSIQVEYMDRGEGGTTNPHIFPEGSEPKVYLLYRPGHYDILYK", "outline": "as §1"}, "[8]": {"target": "T4, OTUD4 (UniProt Q01804)", "T4 sequence (whole entry)": "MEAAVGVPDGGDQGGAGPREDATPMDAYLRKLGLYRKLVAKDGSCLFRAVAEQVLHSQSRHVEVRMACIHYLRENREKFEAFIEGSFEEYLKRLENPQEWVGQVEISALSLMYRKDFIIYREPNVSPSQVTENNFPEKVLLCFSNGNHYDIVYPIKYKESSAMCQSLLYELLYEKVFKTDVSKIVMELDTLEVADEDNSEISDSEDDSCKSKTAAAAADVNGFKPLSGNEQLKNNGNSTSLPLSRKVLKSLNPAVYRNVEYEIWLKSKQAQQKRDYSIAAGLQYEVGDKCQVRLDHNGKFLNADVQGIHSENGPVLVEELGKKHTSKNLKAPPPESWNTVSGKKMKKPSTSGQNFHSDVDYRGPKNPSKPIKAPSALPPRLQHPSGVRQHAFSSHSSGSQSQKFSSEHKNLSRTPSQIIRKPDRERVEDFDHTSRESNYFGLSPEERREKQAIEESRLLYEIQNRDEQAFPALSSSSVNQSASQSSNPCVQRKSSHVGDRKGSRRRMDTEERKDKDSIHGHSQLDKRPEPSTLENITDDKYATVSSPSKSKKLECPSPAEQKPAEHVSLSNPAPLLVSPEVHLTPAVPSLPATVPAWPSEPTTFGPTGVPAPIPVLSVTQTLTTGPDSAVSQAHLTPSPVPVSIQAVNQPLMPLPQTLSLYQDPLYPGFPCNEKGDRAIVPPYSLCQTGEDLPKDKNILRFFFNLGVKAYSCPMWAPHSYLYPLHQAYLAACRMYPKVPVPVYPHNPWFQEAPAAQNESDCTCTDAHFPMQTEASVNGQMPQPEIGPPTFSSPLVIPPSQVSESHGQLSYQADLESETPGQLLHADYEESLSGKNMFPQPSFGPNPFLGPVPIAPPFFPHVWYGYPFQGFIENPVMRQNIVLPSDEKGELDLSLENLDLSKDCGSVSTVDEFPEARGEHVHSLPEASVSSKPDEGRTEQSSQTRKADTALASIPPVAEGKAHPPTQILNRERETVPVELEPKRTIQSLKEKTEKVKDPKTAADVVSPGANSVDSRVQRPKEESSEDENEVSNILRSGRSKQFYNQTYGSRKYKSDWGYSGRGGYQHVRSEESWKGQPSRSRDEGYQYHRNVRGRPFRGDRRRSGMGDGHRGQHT", "outline": "as §1"}, "[9]": {"target": "T5, OTUD5 (UniProt Q96G74)", "T5 sequence (whole entry)": "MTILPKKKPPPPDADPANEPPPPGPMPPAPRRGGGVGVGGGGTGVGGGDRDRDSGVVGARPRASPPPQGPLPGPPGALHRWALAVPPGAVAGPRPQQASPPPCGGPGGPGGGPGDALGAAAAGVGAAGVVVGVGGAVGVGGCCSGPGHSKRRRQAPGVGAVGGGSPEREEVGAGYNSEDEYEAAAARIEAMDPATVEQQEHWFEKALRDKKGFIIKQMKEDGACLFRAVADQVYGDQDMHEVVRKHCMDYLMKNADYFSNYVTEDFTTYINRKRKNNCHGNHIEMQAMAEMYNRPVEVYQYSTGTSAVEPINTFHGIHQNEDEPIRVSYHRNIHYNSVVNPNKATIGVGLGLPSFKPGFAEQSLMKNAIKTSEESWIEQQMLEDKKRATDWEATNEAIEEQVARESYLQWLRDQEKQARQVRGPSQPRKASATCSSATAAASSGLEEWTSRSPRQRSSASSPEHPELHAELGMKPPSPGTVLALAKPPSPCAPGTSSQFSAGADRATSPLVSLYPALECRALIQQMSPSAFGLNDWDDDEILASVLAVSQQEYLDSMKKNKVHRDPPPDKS", "outline": "as §1"}}, "note": "Values without a mark were called inactive."}
{"compound": "Cc1cccc(N2CCC(NC(=O)CCl)C2=O)c1", "note": "(centres undefined)", "values": [{"measurement": "log2 ratio of Biotin-Ahx-Ub-VS probe labelling", "setting": "[1]", "result": -0.354}, {"measurement": "log2 ratio of Biotin-Ahx-Ub-VS probe labelling", "setting": "[2]", "result": -0.569}, {"measurement": "log2 ratio of Biotin-Ahx-Ub-VS probe labelling", "setting": "[3]", "result": "-4.17 (active)"}, {"measurement": "log2 ratio of Biotin-Ahx-Ub-VS probe labelling", "setting": "[4]", "result": -0.331}, {"measurement": "log2 ratio of Biotin-Ahx-Ub-VS probe labelling", "setting": "[5]", "result": 0.306}, {"measurement": "log2 ratio of Biotin-Ahx-Ub-VS probe labelling", "setting": "[6]", "result": 0.111}, {"measurement": "log2 ratio of Biotin-Ahx-Ub-VS probe labelling", "setting": "[7]", "result": -0.325}, {"measurement": "log2 ratio of Biotin-Ahx-Ub-VS probe labelling", "setting": "[8]", "result": -0.412}, {"measurement": "log2 ratio of Biotin-Ahx-Ub-VS probe labelling", "setting": "[9]", "result": -0.338}]}
